Results published in PubChem BioAssay AID2690 (NMMLSC, 2010).
The whole screen tested about 330,000 compounds, of which about 590 (0.18%) were called active. The list comes from a sample in which actives are over-represented; it also holds similar structures and randomly drawn compounds. Unmarked numbers belong to inactive results.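 Rule for the calls: active = superoxide response under a set limit, about three screen SD below normal (cut at about 65% in these data); inactive = the rest.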

Test: reduction of superoxide in aged yeast, primary screen, HTS (AID 2690);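 note: yeast aged for seven days with compound at 30 °C before DHE staining; 100% = average MFI of all compound-treated wells on the plate with controls excluded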
Conditions: S. cerevisiae aged cells, superoxide DHE fluorescence; at 10 µM; stronger effect = lower value

SMILES	superoxide response (% of plate mean)
CN1CCN(C(=S)SCC(=O)Nc2ccc(Cl)cc2C(=O)c2ccccc2)CC1	63.3% (active)
CNCC[C@H](Oc1ccc(C(F)(F)F)cc1)c1ccccc1	88.9%
Cc1cc(C)cc(NC(=S)NC2CC3CCCC(C2)N3Cc2cccs2)c1 (stereo not given)	101%
O=C(CCNS(=O)(=O)c1ccccc1)Nc1ccc(Cl)cc1C(=O)c1ccccc1	83.2%
O=C(COC(=O)c1ccccc1)Nc1ccc(Cl)cc1C(=O)c1ccccc1	104%
